Structures are written as SMILES. Results filed as inconclusive are left out. Entries that show only a call come without a potency. Active and inactive are the calls of the source. Calls follow the shape of the dose curve; as a rule, active = well fitted inhibition curve with a large enough effect; inconclusive = small, poorly fitted or top-dose-only effect; inactive = no such curve, though single readings can be large or run the other way.

The target in this test is Luciferin 4-monooxygenase (Photinus pyralis) (UniProt P08659). In words: FLuc inhibitory activity for the follow-up compounds in a biochemical assay with a commercial detection reagent - BriteliteTM Plus (PerkinElmer). Conditions: purified FLuc, Britelite Plus luminescence; series mostly up to 38.3 µM. From the text: NCGC Assay Overview: Firefly (Photinus pyralis) luciferase is one of the most commonly used transcriptional reporters. It is considered one of the more dynamically responsive reporters - that is, responsive to changes in reporter transcription - as it requires no post-translational modifications and is enzymatically active directly after protein synthesis (Wood, 1998). With no endogenous expression in mammalian cells and without the requirement of external excitation, it offers very little background signal, thus generally providing excellent signal to background for most assays. Previous profiling work to determine the prevalence of compounds that affect FLuc enzymatic activity (PubChem AID 411) identified that ~3% of the MLSMR library (then at ~72K) inhibited FLuc (Auld et al., 2008). […] Of the compounds identified in this profile that inhibited FLuc, 151 compounds were selected for further analysis, in an effort to better understand their mode of inhibiting FLuc. The assay described here was to determine the activity of the compounds in a FLuc assay that used a commercial formulation of detection reagent (BriteliteTM Plus; PerkinElmer).
Sequence of Luciferin 4-monooxygenase (Photinus pyralis) (P08659 whole entry, looked up): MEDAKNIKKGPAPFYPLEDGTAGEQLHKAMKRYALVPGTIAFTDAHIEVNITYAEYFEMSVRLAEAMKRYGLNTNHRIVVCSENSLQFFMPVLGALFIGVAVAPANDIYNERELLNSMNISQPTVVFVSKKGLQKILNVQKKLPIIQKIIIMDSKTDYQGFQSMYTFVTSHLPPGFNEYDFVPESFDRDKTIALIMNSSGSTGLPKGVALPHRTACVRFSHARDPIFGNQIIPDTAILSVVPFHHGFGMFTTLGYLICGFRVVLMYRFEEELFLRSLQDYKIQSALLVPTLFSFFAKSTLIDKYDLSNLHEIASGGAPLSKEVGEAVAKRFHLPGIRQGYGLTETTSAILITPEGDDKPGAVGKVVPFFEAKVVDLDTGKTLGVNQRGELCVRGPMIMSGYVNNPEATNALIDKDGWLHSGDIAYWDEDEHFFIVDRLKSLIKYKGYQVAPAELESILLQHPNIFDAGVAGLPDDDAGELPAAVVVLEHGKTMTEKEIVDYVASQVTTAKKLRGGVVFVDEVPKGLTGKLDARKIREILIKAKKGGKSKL
NCGC Assay Protocol Summary: Reagents: Britelite Plus detection reagent; 50mM Tris acetate, pH 7.5; 10nM P. pyralis luciferase (Sigma #L9506) Control compounds used were two known firefly luciferase inhibitors (3-(5-(3-chlorophenyl)-1,2,4-oxadiazol-3-yl)benzoic acid and 5-(2-fluorophenyl)-3-phenyl-1,2,4-oxadiazole), and DMSO. Assay Summary: Three microliters of buffer containing firefly luciferase (final concentrations: 50mM Tris acetate, 10nM P. pyralis luciferase) are dispensed into each well of a Greiner white, solid-bottom 1536-well format plate using a flying reagent dispenser (FRD). These assay plates were then treated with 23nL of compound or DMSO using a Kalypsys pin tool, which allows for delivery of a 12-point intraplate titration of each compound to the assay plate (quantitative HTS), with final compound concentrations ranging from approximately ~38uM to 0.2nM. Three microliters of 2X Britelite Plus detection reagent was then delivered by FRD to each well. Luciferase activity was then measured using a ViewLux CCD imager (PerkinElmer), with an average exposure time of 2-30 seconds (2X binning, medium/high gain).
In the case of `Cc1ccc(C(=O)Nc2cccc(C(=O)O)c2)cc1S(=O)(=O)N1CCCC1`, the Potency is 2250 nM (active). Next, `O=C(O)c1ccc(NC(=O)c2ccccc2NC(=O)c2cccc(Br)c2)cc1`: “inactive”; `COc1ccc(C(=O)Nc2ccccc2C(=O)Nc2ccccc2C(=O)O)cc1`: 11300 nM (active); `O=C(Nc1cccc(-c2nc3ccccc3s2)c1)c1cc(-n2cnnc2)ccc1Cl`: “inactive”.

For `O=C(O)c1ccc(NC(=O)c2ccccc2NC(=O)c2ccccc2Br)cc1`, the Potency entry was “inactive”. Consider `COc1ccc2nc(NC(=O)C3CCN(S(=O)(=O)c4cccs4)CC3)sc2c1`, for which the Potency result was “inactive”. With `Cc1cccc(NS(=O)(=O)c2cccc(C(=O)Nc3cccc(C(=O)O)c3)c2)c1` the entry was “inactive”; with `O=C(Nc1ccccc1-c1nc2ccccc2s1)c1ccc(Br)o1`, “inactive”; with `Cc1ccc2nc(-c3ccc(N)cc3)sc2c1`, 895 nM (active).

With `COc1ccccc1C(=O)Nc1ccc(C(=O)O)cc1`, the Potency result is “inactive”. Next, `O=C(Nc1ccccc1C(=O)O)c1cccc(S(=O)(=O)Nc2ccc(Br)cc2)c1`: “inactive”; `O=C(COC(=O)c1ccccc1[N+](=O)[O-])c1ccc2c(c1)OCO2`: 17.9 nM (active). Next, `CCOc1ccc2nc(NC(=O)Cc3cccs3)sc2c1`: “inactive”; `O=C(Cc1ccccc1)Nc1ccccc1C(=O)Nc1ccc(C(=O)O)cc1`: “inactive”.

As for `O=C(Nc1ccccc1C(=O)O)c1cccc(NC(=O)c2ccc(Br)o2)c1`, the Potency entry is “inactive”. Next, `c1ccc2sc(-c3ccc4c(c3)OCO4)nc2c1`: 1790 nM (active); `Cc1ccc(C(=O)Nc2cccc(C(=O)O)c2)cc1S(=O)(=O)N1CCCCC1`: 2830 nM (active). As to `COc1ccc2nc(NC(=O)c3ccc(NS(=O)(=O)c4cccs4)cc3)sc2c1`, the Potency result is “inactive”. Next, `COc1ccc2nc(NC(=O)c3ccc([N+](=O)[O-])o3)sc2c1`: 3560 nM (active); `Nc1cccc(-c2nc3ccc(N)cc3s2)c1`: 798 nM (active).

For `COc1ccc(C(=O)Nc2ccccc2C(=O)N/N=C/c2ccc(O)c(OC)c2)cc1`, the Potency is 2 nM (active).

On to `CCOc1ccc2nc(NC(=O)c3cc([N+](=O)[O-])ccc3N3CCOCC3)sc2c1`, for which the Potency entry was “inactive”.

In the case of `COc1ccc2nc(NC(=O)c3ccc4ncsc4c3)sc2c1`, the Potency is 25200 nM (active). As to `COc1ccc(C(=O)Nc2nc3ccc(OC)cc3s2)cc1`, the Potency result was “inactive”.

On to `COc1ccc(NS(=O)(=O)c2cccc(C(=O)Nc3ccccc3C(=O)O)c2)cc1`, for which the Potency entry is “inactive”.

Turning to `CC(C)c1ccc(C(=O)Nc2ccc(-c3nc4ccccc4s3)c(Cl)c2)cc1`, the Potency entry was “inactive”. For `CC(C)C(=O)Nc1cccc(C(=O)Nc2ccccc2C(=O)O)c1`, the Potency was 17900 nM (active).

As for `Cc1ccc2sc(-c3ccc(N)cc3)nc2c1`, the Potency was 798 nM (active). On to `CC(C)(C)NC(=O)c1ccccc1-c1nc2ccccc2s1`, for which the Potency entry is “inactive”. `O=C(Nc1ccc(-c2nc3ccccc3s2)cc1)C1=COCCO1`: the Potency was 400 nM (active). With `CC(C)(C)C(=O)Nc1ccc(-c2nc3ccccc3s2)cc1` the figure was 17.9 nM (active); with `CCCC(=O)Nc1nc2ccc(OCC)cc2s1`, 79.8 nM (active); with `Cc1c(NS(C)(=O)=O)cccc1-c1nc2ccccc2s1`, “inactive”. With `COc1ccc2nc(NC(=O)c3ccco3)sc2c1` the figure was 1590 nM (active); with `COc1cc(OC)cc(C(=O)Nc2ccc(-c3nc4ccccc4s3)c(C)c2)c1`, 113 nM (active).

For the origin of these results see PubChem BioAssay AID602474 (National Center for Advancing Translational Sciences (NCATS), 2012).
